# Test results as given in PubChem BioAssay AID449739 (Vanderbilt High Throughput Screening Facility, 2010).
# In all, about 100,000 compounds went through this assay and about 4,200 (4.2%) were called active.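 How the source made its calls: active means single-dose well whose peak fluorescence ratio is a statistical outlier from its plate by either plate-standardised score or position-corrected B-score; inactive means the rest.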 The full list was thinned out, with actives kept by preference.
# Target: Voltage-dependent T-type calcium channel subunit alpha-1H (Homo sapiens) (UniProt O95180)
# Assay: Cav3.2 calcium influx blockers – cell-based, Fluo-4 calcium fluorescence, FDSS, MLSMR library, primary screen (AID 449739)
# Settings: Cav3.2-expressing cells, at 10 µM, active compounds read low
# Voltage-dependent T-type calcium channel subunit alpha-1H (Homo sapiens), sequence (O95180 whole entry, looked up): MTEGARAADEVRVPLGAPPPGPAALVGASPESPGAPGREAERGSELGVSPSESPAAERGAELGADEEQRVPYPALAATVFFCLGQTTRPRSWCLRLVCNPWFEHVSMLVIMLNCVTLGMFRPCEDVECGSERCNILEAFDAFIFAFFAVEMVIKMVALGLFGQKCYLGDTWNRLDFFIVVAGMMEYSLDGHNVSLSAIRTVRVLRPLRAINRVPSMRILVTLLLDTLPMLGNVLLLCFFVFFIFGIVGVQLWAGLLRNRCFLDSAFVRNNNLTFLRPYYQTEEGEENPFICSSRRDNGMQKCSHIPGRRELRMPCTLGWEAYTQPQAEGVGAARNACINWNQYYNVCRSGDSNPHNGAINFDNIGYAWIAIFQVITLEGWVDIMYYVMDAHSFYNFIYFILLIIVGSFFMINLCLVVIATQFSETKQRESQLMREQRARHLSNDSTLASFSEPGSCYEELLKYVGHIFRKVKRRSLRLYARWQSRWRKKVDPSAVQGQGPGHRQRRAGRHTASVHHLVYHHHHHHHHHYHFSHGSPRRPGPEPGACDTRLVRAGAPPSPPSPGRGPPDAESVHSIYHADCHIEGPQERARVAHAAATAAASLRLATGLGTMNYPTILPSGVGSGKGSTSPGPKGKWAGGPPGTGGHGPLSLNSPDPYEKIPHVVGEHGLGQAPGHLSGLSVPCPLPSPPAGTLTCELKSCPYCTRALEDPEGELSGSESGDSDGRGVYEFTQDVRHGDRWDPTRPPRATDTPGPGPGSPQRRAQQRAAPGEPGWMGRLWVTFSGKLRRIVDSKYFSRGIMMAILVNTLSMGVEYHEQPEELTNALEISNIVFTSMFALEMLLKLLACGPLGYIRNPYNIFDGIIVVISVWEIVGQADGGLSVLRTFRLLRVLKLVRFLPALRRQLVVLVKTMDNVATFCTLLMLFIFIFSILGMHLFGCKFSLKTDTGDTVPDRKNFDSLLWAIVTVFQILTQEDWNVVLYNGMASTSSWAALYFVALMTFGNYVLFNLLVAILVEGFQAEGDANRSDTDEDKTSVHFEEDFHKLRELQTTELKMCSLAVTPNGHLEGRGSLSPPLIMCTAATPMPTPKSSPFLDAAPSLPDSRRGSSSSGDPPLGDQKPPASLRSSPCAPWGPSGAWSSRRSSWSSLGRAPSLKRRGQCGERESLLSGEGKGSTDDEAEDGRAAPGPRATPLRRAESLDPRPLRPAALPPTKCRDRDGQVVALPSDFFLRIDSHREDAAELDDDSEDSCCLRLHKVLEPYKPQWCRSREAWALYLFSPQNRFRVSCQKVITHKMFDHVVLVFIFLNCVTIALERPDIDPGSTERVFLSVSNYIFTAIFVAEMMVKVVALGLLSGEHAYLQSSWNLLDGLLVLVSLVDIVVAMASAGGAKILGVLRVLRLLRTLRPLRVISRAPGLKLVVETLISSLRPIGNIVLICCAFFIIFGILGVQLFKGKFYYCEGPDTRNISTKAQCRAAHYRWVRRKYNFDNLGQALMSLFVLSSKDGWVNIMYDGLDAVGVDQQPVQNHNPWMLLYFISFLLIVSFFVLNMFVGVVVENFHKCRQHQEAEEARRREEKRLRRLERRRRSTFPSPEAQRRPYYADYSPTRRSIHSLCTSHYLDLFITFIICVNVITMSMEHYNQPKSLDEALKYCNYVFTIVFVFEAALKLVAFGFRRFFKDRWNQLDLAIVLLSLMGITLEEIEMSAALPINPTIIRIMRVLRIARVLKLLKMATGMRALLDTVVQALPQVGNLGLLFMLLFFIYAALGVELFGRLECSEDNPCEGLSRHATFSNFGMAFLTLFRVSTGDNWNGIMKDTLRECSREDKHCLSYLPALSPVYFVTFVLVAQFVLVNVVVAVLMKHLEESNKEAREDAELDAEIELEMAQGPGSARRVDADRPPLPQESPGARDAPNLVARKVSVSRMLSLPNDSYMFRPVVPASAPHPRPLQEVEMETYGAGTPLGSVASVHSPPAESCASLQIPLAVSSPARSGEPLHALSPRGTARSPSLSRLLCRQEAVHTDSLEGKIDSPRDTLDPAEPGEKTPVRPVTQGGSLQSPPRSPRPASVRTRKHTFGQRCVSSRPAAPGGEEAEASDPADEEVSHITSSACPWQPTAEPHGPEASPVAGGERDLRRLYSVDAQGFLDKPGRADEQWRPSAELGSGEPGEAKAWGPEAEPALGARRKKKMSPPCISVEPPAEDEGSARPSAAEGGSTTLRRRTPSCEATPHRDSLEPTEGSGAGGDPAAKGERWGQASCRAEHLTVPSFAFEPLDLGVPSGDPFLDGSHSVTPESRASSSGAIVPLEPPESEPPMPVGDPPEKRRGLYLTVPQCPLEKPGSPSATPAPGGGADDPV
row,SMILES,B-score
1,COc1ccc(OC)c(NC(=O)CCN2CCC(C)CC2)c1,-3.95 (active)
2,Cc1nc(C(=O)NCc2ccccc2)sc1C1(C)CC(c2cccnc2)=NO1 (configuration not stated),0.0411 (inactive)
3,CC(C)Nc1ncnc2c1nnn2Cc1ccccc1,0.849 (inactive)
4,CC1CCCN(Cc2nc3c(c(=O)n(C)c(=O)n3C)n2CC(=O)c2ccccc2)C1 (configuration not stated),-0.792 (inactive)
5,C/C(=N\NS(=O)(=O)c1ccc(Br)cc1)c1cccs1,-5.02 (active)
6,COc1ccc(Cl)cc1NC(=O)CN(C)C(=O)CNC(=O)C12CC3CC(CC(C3)C1)C2,-3.51 (active)
7,COc1ccccc1NC(=S)NC(=O)C(C)C,0.35 (inactive)
8,Cc1ccc(/C=N/NC(=O)C(NC(=O)c2ccccc2)c2n[nH]c(=O)c3ccccc23)cc1 (configuration not stated),-4.96 (active)
9,CCN1C(=O)N[C@@H](c2ccccc2)[C@H](C(C)=O)[C@H]1C,0.0204 (inactive)
10,O=C(c1ccccc1)N1CCN(C(=O)N2CCCCC2)CC1,1.15 (inactive)
11,COc1cccc(N2CC(C(=O)Nc3c(C)cccc3C)CC2=O)c1 (configuration not stated),0.386 (inactive)
12,CCOC(=O)COc1ccc(Cl)cc1C1NC(=O)NC(C)=C1C(C)=O (configuration not stated),0.0116 (inactive)
13,Nc1ccccc1SCc1cc([N+](=O)[O-])cc2c1OCOC2,-4.25 (active)
14,COc1ccc(SCc2noc(C(=O)NCC3CCCO3)c2C(=O)O)cc1 (configuration not stated),1.72 (inactive)
15,FC(F)(F)c1cccc(NC(=S)Nc2cccc(Cl)c2)c1,-7.17 (active)
16,COc1ccc(-c2n[nH]c(C)c2-c2ccc(OC)c(OC)c2)c(O)c1,-1.02 (inactive)
17,CC1(C)C=C2[C@H]3CC[C@@H]4[C@@]5(C)CCC(=O)C(C)(C)[C@@H]5CC[C@@]4(C)[C@]3(C)CC[C@@]2(C(=O)O)CC1,-0.0499 (inactive)
18,C=CCCN(Cc1ccccc1)S(=O)(=O)c1ccccc1Br,0.0805 (inactive)
19,CC1Cc2ccccc2N1C(=O)Cn1cnc2ccccc2c1=O (configuration not stated),0.0523 (inactive)

row,SMILES,B-score
1,C/C=C(/C)C(=O)O[C@@H]1c2cc3c(c4c2[C@@]2(CO4)C(=O)C(OC)=C(OC)C=C2C[C@@H](C)[C@H]1C)OCO3,-0.0512 (inactive)
2,N#Cc1ccc(-c2ccc(Cl)cc2)nc1Oc1ccc(F)cc1,-0.421 (inactive)
3,C[C@@H]1NC(=O)c2cc([N+](=O)[O-])cc(F)c2NCCC[C@@H](C(N)=O)NC(=O)[C@H](CC(N)=O)NC1=O,0.0125 (inactive)
4,C[C@H](NC(=O)c1nc[nH]c1C(=O)N[C@@H](C)C(=O)OC(C)(C)C)C(=O)OC(C)(C)C,0.275 (inactive)
5,Clc1ccc(COn2c(-c3ccc(Cl)cc3Cl)nc3ncccc32)cc1,-5.63 (active)
6,O=C(NCCSCc1ccccc1)c1ccc(Cl)c(S(=O)(=O)N2CCOCC2)c1,-3.48 (inactive)
7,CCOc1ccc(C(=O)Nc2cc(OC)ccc2OC)cc1,-0.483 (inactive)
8,CCOC(=O)C1CCCN(C(=O)CN(c2ccc(OC)cc2)S(=O)(=O)c2c(C)noc2C)C1 (configuration not stated),0.012 (inactive)
9,NC1=NC[C@@H](Cc2ccc(O)cc2)N1CC1CCCCC1,0.0175 (inactive)
10,C=C(C)Cn1c(SCC(=O)NCc2ccco2)nc2sc3c(c2c1=O)CCC3,-0.92 (inactive)
11,COc1ccc2oc(C)c(NC(C)=O)c2c1,0.131 (inactive)
12,CCCC(=O)Nc1c(O)c2ccccc2[nH]c1=O,-0.361 (inactive)
13,CCCCN1C(=S)NC[C@@H]1C(C)CC (some centres not stated),-0.603 (inactive)
14,O=C(CSc1nnc(-c2ccco2)n1Cc1ccccc1)NC(=O)NCc1ccco1,-1.76 (inactive)
15,Cc1ccc(Nc2nc(-c3sc(NC(=O)c4ccccc4)nc3C)cs2)cc1,-0.00441 (inactive)
16,CCOc1ccccc1N(CC(=O)NC1CCCCC1)C(=O)CCCC(=O)Nc1ccccn1,-8.92 (active)
17,CCC1(CC)C(=O)C2=C3C1[C@H](C(=O)OC)C=C(C(=O)OC)C[C@H]3[C@H]1C(=O)N(Cc3ccccc3)C(=O)[C@H]1[C@H]2C (some centres not stated),0.691 (inactive)
18,CONC(=O)c1cc(OCC(F)(F)F)ccc1OCC(F)(F)F,0.627 (inactive)
19,CC(=O)NS(=O)(=O)c1ccc(NC(=O)/C=C/c2ccccc2Cl)cc1,-1.8 (inactive)

row,SMILES,B-score
1,CNC(=O)CN1C(=O)c2ccccc2S1(=O)=O,0.319 (inactive)
2,CCC(=O)OCc1c(C(F)(F)F)nn(C)c1Oc1cccc(C(F)(F)F)c1,-5.08 (active)
3,O=c1[nH]n(-c2cccc(Cl)c2)c2ncccc12,0.173 (inactive)
4,O=C(NCCc1ccccc1)c1ccc(OCCOc2ccccc2)cc1,-0.578 (inactive)
5,CCOC(=O)N1CCN(C(=O)CN(C2CCCCC2)S(C)(=O)=O)CC1,-0.0305 (inactive)
6,Fc1ccccc1COc1ccccc1CNCc1ccncc1,0.584 (inactive)
7,CN1CCN(S(=O)(=O)c2ccc(N3CCN(S(=O)(=O)c4cccs4)CC3)nc2)CC1,1.73 (inactive)
8,Cc1ccc(-c2noc(CCC(N)=O)n2)cc1,0.127 (inactive)
9,CCCC(=O)Nc1cc(OCC)c(NC(=O)NC2CCCCC2)cc1OCC,0.0578 (inactive)
10,COc1cc(C(=O)N2CCN(C/C=C/c3ccccc3)CC2)cc(OC)c1C,-0.741 (inactive)
11,O=C(CSc1nnc(-c2cccnc2)n1CCc1ccccc1)NCc1ccccc1,0.107 (inactive)
12,O=C(c1cccc(F)c1)N1CCN(c2ccc([N+](=O)[O-])c(N3CCCCC3)c2)CC1,-2.45 (inactive)
13,CC1=CC(C)(C)N(C(=O)CSc2nccn2C)c2cc(C)ccc21,-0.49 (inactive)
14,Cc1nn(C)cc1C(=O)NNC(=S)Nc1ccc(Cl)cc1,-0.0884 (inactive)
15,O=C(N/N=C\c1cccc(Br)c1)c1ccccc1-n1cccc1,-6.5 (active)
16,O=C(CCn1c(=O)[nH]c2ccccc2c1=O)NCCCN1CCN(c2cccc(Cl)c2)CC1,-7.26 (active)
17,COC(=O)c1ccc(NC(=O)CN(c2ccc(C)cc2)S(=O)(=O)c2c(C)n[nH]c2C)cc1,-2.02 (inactive)
18,CCCCC(=O)N/N=C(\C)CC(=O)Nc1cc(Cl)ccc1OC,-2.17 (inactive)
19,c1ccc(Nc2n[nH]nc2-c2ccccc2)cc1,-7.14 (active)
